RecA intein inh = Mtb RecA intein splicing inhibitors, primary screen, biochemical, fluorescence, HTS. Protein RecA (Mycobacterium tuberculosis (strain ATCC 25618 / H37Rv)), P9WHJ3. cell-free RecA intein splicing. inhibition, % (concentration not given with the values). hit rate 0.75% among 290,000; in the data active = inhibition above about 30%; inconclusive = no clear call, values can overlap the other calls
Mtb betalactam = beta-lactam sensitization of Mtb H37Rv, H37Rv; inhibition, % at 25 µM; AID 434955, 2010; hit rate 0.27% among 330,000; M. tuberculosis H37Rv growth with meropenem, percent inhibition;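 also: growth measured after seven days incubation then overnight dye step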
Mtb FBA inh = Mtb FBA enzyme inhibitors, primary screen, biochemical, fluorescence, strain H37Rv | AID 588726, 2011 | Fructose-bisphosphate aldolase (Mycobacterium tuberculosis (strain ATCC 25618 / H37Rv)), … | hit rate 2.3% among 360,000 | purified M. tuberculosis FBA, fluorescence read-out | inhibition, % at 1 µM; in the data active = inhibition above about 27%
Target sequence (P9WQA3 whole entry, looked up): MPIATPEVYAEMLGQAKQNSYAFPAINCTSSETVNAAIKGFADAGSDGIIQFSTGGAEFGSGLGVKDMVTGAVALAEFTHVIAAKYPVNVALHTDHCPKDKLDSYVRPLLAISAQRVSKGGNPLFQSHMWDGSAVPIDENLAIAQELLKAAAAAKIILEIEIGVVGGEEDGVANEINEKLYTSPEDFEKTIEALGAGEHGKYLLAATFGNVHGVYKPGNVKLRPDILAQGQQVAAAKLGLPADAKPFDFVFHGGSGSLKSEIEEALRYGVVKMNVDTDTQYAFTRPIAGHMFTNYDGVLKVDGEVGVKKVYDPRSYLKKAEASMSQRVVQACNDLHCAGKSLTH
Rv3671c protease = Rv3671c serine protease inhibitors, primary screen, biochemical, fluorescence polarization, M. tuberculosis H37Rv; P9WHR9; hit rate 0.048% among 320,000; inhibition, % at 5.96 µM; in the data active = inhibition above about 38%;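 also: extracellular domain of Rv3671c used as enzyme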
Mtb UGM inh = M. tuberculosis UGM enzyme inhibitors, primary screen, biochemical, fluorescence polarization, single point. purified UGM, fluorescence polarization probe displacement. inhibition, % at 10 µM. UDP-galactopyranose mutase (Mycobacterium tuberculosis (strain ATCC 25618 / H37Rv)), …. hit rate 0.06% among 320,000; in the data active = inhibition above about 10%, passing the limit was not always enough; inconclusive = no clear call, values can overlap the other calls
Target sequence (P9WIQ1 whole entry, looked up): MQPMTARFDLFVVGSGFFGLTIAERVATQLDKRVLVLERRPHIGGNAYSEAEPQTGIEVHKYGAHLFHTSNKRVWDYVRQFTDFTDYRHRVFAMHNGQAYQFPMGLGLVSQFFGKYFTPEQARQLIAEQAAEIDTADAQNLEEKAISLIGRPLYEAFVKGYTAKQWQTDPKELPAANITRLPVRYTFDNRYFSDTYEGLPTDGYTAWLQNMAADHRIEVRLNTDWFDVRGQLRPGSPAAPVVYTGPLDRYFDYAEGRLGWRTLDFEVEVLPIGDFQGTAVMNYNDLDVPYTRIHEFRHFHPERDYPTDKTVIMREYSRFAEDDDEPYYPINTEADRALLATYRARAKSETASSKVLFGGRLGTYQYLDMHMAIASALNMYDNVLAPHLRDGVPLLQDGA
GDH-TPI counter-1 = GDH-TPI coupling enzyme inhibitors, primary screen, artefact control for M. tuberculosis FBA inhibitor project, biochemical, absorbance, full deck. GDH-TPI coupled enzyme counterscreen, NADH absorbance. inhibition, % at 4.8 µM. hit rate 1.2% among 360,000; in the data active = inhibition above about 30%
Mtb FBA confirm = M. tuberculosis aldolase blockers, biochemical, fluorescence, strain H37Rv, confirmation; shares compounds with Mtb FBA inh; AID 651616, 2012; hit rate 78% among 5,600; inhibition, % at 1 µM; purified M. tuberculosis FBA, fluorescence read-out; in the data active = inhibition above about 27%
GDH-TPI counter-2 = GDH-TPI coupling enzyme inhibitors, artefact control for M. tuberculosis FBA inhibitor project, biochemical, fluorescence, high throughput. shares compounds with Mtb FBA inh. GDH-TPI coupled enzyme counterscreen. inhibition, % at 1 µM. hit rate 81% among 5,600; in the data active = inhibition above about 10%
GDH-TPI DR = GDH-TPI coupling enzyme inhibitors, dose response, artefact control for M. tuberculosis FBA inhibitor project, biochemical, fluorescence, IC50; shares compounds with Mtb FBA inh; GDH-TPI coupled enzyme assay, artifact counterscreen; IC50, µM; hit rate 79% among 170; AID 652145, 2013
Each line names hits and unclear results; the compound was inactive in the other large screens (follow-up assays come after a bar, where shown). This is a sample that favours compounds with a hit; in the whole collection about 4% have one here. Unless noted, no rule for the calls is given here.

CCOc1cc2c(cc1OCC)CN(C(=O)c1cccc(S(=O)(=O)N3CCCC3)c1)CC2	none (no result: RecA intein inh)
Cc1ccc(N(C)S(=O)(=O)c2cccc(C(=O)OCC(=O)N(C)Cc3ccccc3)c2)cc1	none (no result: RecA intein inh, Mtb betalactam, Rv3671c protease, Mtb UGM inh)
Nc1c(C(=O)OCC2CCCO2)c2nc3ccccc3nc2n1C1CCCC1 (centres undefined)	Mtb FBA inh 49.3 | Mtb FBA confirm 81.7 | GDH-TPI counter-2 58.3
COc1ccc(Cl)cc1NC(=O)CSc1nnc(-c2ccco2)o1	none
CN(C)c1cc(-c2ccc(Cl)c(Cl)c2)oc(=O)c1Cl	none
Cc1cn([C@H]2C[C@H](O)[C@@H](CCC(=O)NCCc3cnc[nH]3)O2)c(=O)[nH]c1=O	none (no result: RecA intein inh, Mtb betalactam, Rv3671c protease, Mtb UGM inh)
NS(=O)(=O)c1cc2c(cc1Cl)NC(C1CC3C=CC1C3)NS2(=O)=O (centres undefined)	none (no result: RecA intein inh)
Cc1cc(C)c2nc(-c3ccccn3)cc(C(=O)NCc3ccco3)c2c1	Mtb FBA inh 51 | Mtb FBA confirm active | GDH-TPI counter-2 199
Cc1ccc(-c2csc3nc4cc(C(N)=O)ccc4c(=O)n23)cc1	Mtb FBA inh 29 | Mtb FBA confirm inactive | GDH-TPI counter-2 inactive
NC(=NCCc1ccccc1)NC(=O)c1cc(Cl)ccc1O	Mtb FBA inh 46 | Mtb FBA confirm 90 | GDH-TPI counter-2 77
Cc1ccc(NS(=O)(=O)c2ccc(Br)cc2)nc1	Mtb FBA inh 28 | Mtb FBA confirm active | GDH-TPI counter-2 active
Cc1cc(C)c2nc(-c3ccccn3)cc(C(=O)NCc3cc(C)n(C)n3)c2c1	Mtb FBA inh 76 | Mtb FBA confirm 68 | GDH-TPI counter-2 53
COc1ccc(-c2cc(C(=O)N(C)Cc3ccc(F)cc3)c3ccccc3n2)cc1OC	none
CC(C)(C)c1ccc(CC(=O)N2CCC2(C)C(=O)NS(=O)(=O)c2cccs2)cc1 (centres undefined)	none (no result: RecA intein inh, Mtb betalactam, Rv3671c protease, Mtb UGM inh)
COCc1cc(=O)n2[nH]c(C)nc2n1	Mtb betalactam inconclusive
CC(C)C1OC2(C)OC(=N)C1(C#N)C(C#N)(C#N)C2c1ccccc1 (centres undefined)	Mtb FBA inh 50.0 | Mtb FBA confirm 94.3 | GDH-TPI counter-2 82.2
CCn1c(SCC(=O)NCC2CCCO2)nnc1-c1ccc(S(=O)(=O)N2CCN(C)CC2)cc1 (centres undefined)	none
c1coc(-c2cnc3ccccc3n2)c1	Mtb FBA inh 106 (no result: RecA intein inh, Mtb betalactam, Rv3671c protease, Mtb UGM inh) | Mtb FBA confirm 69 | GDH-TPI counter-2 46
CC(OC(=O)c1ccc(Br)o1)C(=O)NCC1CCCCC1 (centres undefined)	none (no result: RecA intein inh)
CC(C)c1cc(=O)n2c(nc3ccccc32)[nH]1	Mtb FBA inh 45 | Mtb FBA confirm 119 | GDH-TPI counter-2 108
CCCCCCCCCCOC(=O)Cn1c(COc2ccc(Cl)cc2)[n+](C)c2ccccc21	none
CCOC(=O)C1=C[C@@H](C(C)(C)C)N(S(=O)(=O)c2ccc(C)cc2)[C@H]1c1cccc2ccccc12	none (no result: RecA intein inh, Mtb betalactam, Rv3671c protease, Mtb UGM inh, GDH-TPI counter-1)
COc1ccc(Cl)cc1NC(=O)CN(C)C1CCS(=O)(=O)C1 (centres undefined)	none (no result: RecA intein inh, Mtb UGM inh)
Cc1ccc(S(=O)(=O)N2CCC3(CC2)OCCO3)cc1	none
O=C(O)CN1C(=O)/C(=C/c2cccc(Cl)c2)Oc2ccccc21	Mtb FBA inh 67.2 | Mtb FBA confirm active | GDH-TPI counter-2 active
COc1ccc(-c2cc(=O)c3cc(F)ccc3[nH]2)cc1	Mtb FBA inh 31.1 | Mtb FBA confirm 126.1 | GDH-TPI counter-2 98.5
CCCCN(C)C(=O)CCC(=O)Nc1ccc2nc(N3CCN(C)CC3)cc(C)c2c1	Mtb FBA inh 28 | Mtb FBA confirm 61 | GDH-TPI counter-2 57
O=C(COc1ccccc1)Nc1cccc(-c2nc3cc4ccccc4cc3[nH]2)c1	Mtb FBA inh 72 (no result: RecA intein inh) | Mtb FBA confirm 101 | GDH-TPI counter-2 79
CCOC(=O)c1sc2cccc(Cl)c2c1N	none
Cc1c(C)c2ccc(OCC(=O)NC3CCN(Cc4ccccc4)CC3)cc2oc1=O	Mtb FBA inh 38.7 | Mtb FBA confirm 49.6 | GDH-TPI counter-2 39.2
Cc1cc(C)n2c(nc3ccccc32)c1C(=O)NCc1ccccc1	Mtb FBA inh 48.2 | Mtb FBA confirm inactive | GDH-TPI counter-2 15.2
CCOC(=O)C1C(C(=O)OC)=C(C(=O)OC)c2ccccc2N1S(=O)(=O)C(F)(F)F (centres undefined)	none (no result: RecA intein inh, Mtb betalactam, Rv3671c protease, Mtb UGM inh)
COC(=O)c1sccc1NC(=O)CN(C)NS(=O)(=O)c1ccc(F)cc1	Mtb FBA inh 27.1 | Mtb FBA confirm 94.6 | GDH-TPI counter-2 72.0
Cc1ccc(COC(=O)c2nn(-c3ccccc3)nc2N)cc1	Mtb FBA inh 85.6 | Mtb FBA confirm inactive | GDH-TPI counter-2 inactive
N#Cc1nc(-c2cccs2)oc1N1CCN(Cc2ccccc2)CC1	Mtb FBA inh 51 | Mtb FBA confirm inactive | GDH-TPI counter-2 inactive | GDH-TPI DR 1.8
Cc1cc(OCC(=O)Nc2ccc(CN3CCOCC3)cc2)c2c(C)c(C)c(=O)oc2c1	Mtb FBA inh 70.6 | Mtb FBA confirm active | GDH-TPI counter-2 active
COc1ccc(-c2cc(C(F)F)n3ncc(C(=O)N4CCN(C)CC4)c3n2)cc1	Mtb FBA inh 30 | Mtb FBA confirm 39 | GDH-TPI counter-2 34
c1csc(-c2nc3ccccc3[nH]2)c1	Mtb FBA inh 47.7 (no result: RecA intein inh) | Mtb FBA confirm 63.3 | GDH-TPI counter-2 47.1
CN1C(C(=O)N2CCc3ccccc3C2)=CC(c2ccc(F)cc2)=NS1(=O)=O	none
CCOC(=O)c1c(C)oc2ccc(OCC(N)=O)cc12	none
COc1cc(NC(=O)COc2cc(C)cc3oc(=O)c(C)c(C)c23)cc(OC)c1OC	none
COc1cc2cc(C(=O)O)n(C)c2c(OC)c1OC	Mtb FBA inh 58.7 | Mtb FBA confirm 68.0 | GDH-TPI counter-2 61.3
Nc1ccc2nc3n(c(=O)c2c1)CCC3	Mtb FBA inh 110 | Mtb FBA confirm inactive | GDH-TPI counter-2 inactive
Cc1cc(NCCO)c2cc(O)ccc2n1	Mtb FBA inh 90 | Mtb FBA confirm 105 | GDH-TPI counter-2 127

High-throughput results: PubChem, several laboratories
